ERa coact inh = ER-alpha (human) coactivator binding inhibition | actives 1.7% (n = 86,000) | P03372 | TR-FRET ER-alpha LBD / SRC-1 peptide, estradiol-bound | inhibition, % at 25.6 µM; in the data active means inhibition above about 50%
ERa SRC1 pot = ER-alpha (human) coactivator binding potentiation; actives 1.3% (n = 86,000); TR-FRET ERalpha-LBD/SRC-Cy5 coactivator binding, 2 h; 100 = basal binding, no effect; P03372; AID 639; coactivator binding (% of control), % at 25.6 µM; in the data active means activity above about 200%;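 further: binding measured in presence of low estradiol as agonist stimulus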
ERb coact inh = blocks coactivator binding to human estrogen receptor beta. Q92731. TR-FRET ER-beta LBD / SRC1-Cy5 peptide binding; receptor agonist-loaded with 1 µM estradiol. inhibition, % at 25.6 µM. actives 1.3% (n = 86,000);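 active means compounds whose percent inhibition of the receptor-coactivator binding signal exceeds about 50% in the single-dose screen, limit read from the data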
FAK inh = inhibitors of human focal adhesion kinase; Q05397; biochemical FAK kinase activity assay; inhibition, %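 (tested at 7 µM)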; actives 0.84% (n = 97,000); in the data active means inhibition above about 19%
Of the large screens only hits and unclear results are named; the others gave an inactive call; [ ] = another dose, or the depositor's remark. Sampled rows, rich in hits. Any-hit rate of the full collection: about 3.2%.

CCC(C)NC(=O)C1CCCN(C(=O)Nc2ccc(F)cc2)C1 (configuration not stated)	ERa SRC1 pot 295 (no result: FAK inh)
CC(=O)Nc1nc2c(c3c1c(=O)oc1ccccc13)CC(C)CC2 (configuration not stated)	ERa SRC1 pot 227[fluorescence artefact?]
CCOCC(=O)Nc1cccc(C(=O)OCC)c1	ERa coact inh 60
COc1ccc(-c2ccc(-c3noc(-c4ccccc4F)n3)c(OC)n2)cc1	ERa SRC1 pot 241[fluorescence artefact?]
COc1cccc(-c2nc(-c3ccccc3)no2)c1	none
CCOC(=O)N1CCC2(CC1)C(C#N)=C(N)OC1=C2C(=O)CC(C)C1 (configuration not stated)	none
CCOC(=O)C(CC)(CCC(=O)O)c1csc(N)n1 (configuration not stated)	none
COc1ccc(C(=O)Nc2ccccc2C(=O)N(Cc2ccco2)C(C(N)=O)C(C)C)cc1 (configuration not stated)	ERa coact inh 57[fluorescence artefact?]
Cc1ccc(NC(=O)Cn2nnc(C(=O)Nc3ccc(C)c(C)c3)c2N)cc1	ERa coact inh 70[fluorescence artefact?]
COc1nc(-c2ccccc2)ccc1-c1noc(-c2ccco2)n1	ERa SRC1 pot 229
Cc1ccc(Sc2c(C)nn(C(=O)c3cccc(S(=O)(=O)N4CCOCC4)c3)c2C)cc1	ERa SRC1 pot 237[fluorescence artefact?]
CCN(CC)CCc1c(C)[nH]c(C(=O)OCc2ccccc2)c1C	ERa coact inh 96[fluorescence artefact?], ERb coact inh 93[fluorescence artefact?]
O=C1c2ccccc2-c2onc3c(Oc4ccccc4)cc(O)c1c23	ERa coact inh 74[fluorescence artefact?], ERb coact inh 71[fluorescence artefact?]
CCOC(=O)c1c(C)[nH]c(C=Nc2ccccc2)c1O	none
CC1CCc2c(sc(NC(=O)c3ccc(Cn4cc([N+](=O)[O-])cn4)o3)c2C#N)C1 (configuration not stated)	ERa coact inh 61, ERb coact inh 64
CCOC(=O)c1cccc(NS(=O)(=O)c2ccc(NC(C)=O)cc2)c1	none
CCn1c(C(=O)N2CCCC(C(=O)NCCCc3ccccc3)C2)cc2sccc21 (configuration not stated)	ERb coact inh 80[fluorescence artefact?]
CC(=O)c1ccccc1OCCn1nnc(-c2ccc(C)cc2)n1	none
C=CCn1c(COc2ccc(F)cc2)nnc1SCC(=O)NC(=O)NCc1ccco1	ERa coact inh 71[fluorescence artefact?] (no result: FAK inh)
N#Cc1c(-c2ccccc2)ccn(Cc2ccc(Cl)cc2)c1=O	none (no result: ERa coact inh, ERa SRC1 pot, ERb coact inh)
Cc1ccc(NC(=O)NNc2cccc(Cl)n2)cc1	none (no result: ERa coact inh, ERa SRC1 pot, ERb coact inh)
Cc1cccc(-c2nnc3n2N=C(c2ccc(Br)cc2)CS3)c1	ERa coact inh 56[fluorescence artefact?], ERa SRC1 pot 297 (no result: FAK inh)
O=C(Nc1cc(N2CCOCC2)ncn1)Nc1cccc2ccccc12	none
C=CCn1c(COc2cccc(C)c2)nnc1SCC(=O)NC(=O)NCc1ccco1	ERa coact inh 61
CCN(CC)CCCNC(CC(=O)O)C(=O)O (configuration not stated)	none (no result: FAK inh)
O=C(O)CCCC(=O)N1CCc2cc(S(=O)(=O)N3CCc4ccccc43)ccc21	none
CCOc1ccc(NC(=O)c2cc3cc4ccc(OC)cc4nc3o2)cc1	ERa coact inh 56
COC(=O)C(C)Sc1nc2c(c(-c3ccc(OC)cc3)c1C#N)-c1ccccc1C2=O (configuration not stated)	none
COc1ccc(OCC(=O)N2CCN(C(=O)c3ccccc3)CC2)cc1	ERa SRC1 pot 492[fluorescence artefact?]
Cc1cccn2c(=O)c3cc(C#N)c(=O)n(CC4CCCO4)c3nc12 (configuration not stated)	none (no result: ERa coact inh, ERa SRC1 pot, ERb coact inh)
COC(=O)c1ccccc1NC(=O)NCc1ccco1	none
COc1cc(NC(=O)c2cccs2)c(OC)cc1NC(=O)CCn1nnc2ccccc21	ERb coact inh 51[fluorescence artefact?]
COc1ccc(-n2c(Cn3c(=O)sc4ccccc43)nnc2SCC(=O)N2CCOCC2)cc1	none
Cc1ccc(N2C(=O)[C@@H]3[C@H](C2=O)C2c4ccccc4C=CN2[C@@H]3C(=O)c2ccco2)c(C)c1 (some centres not stated)	none (no result: ERa coact inh, ERa SRC1 pot, ERb coact inh)
O=C(CSc1nc(-c2ccncc2)nn1CC(=O)N1CCCCC1)NC1CCCC1	none
CC(C)(C)NC(=O)CSc1ccc(C(C)(C)C)cc1	none
CC(Oc1ccc(Cl)cc1Cl)C(=O)Nc1ccc2oc(-c3ccncc3)nc2c1 (configuration not stated)	ERa SRC1 pot 327
CCN1CCc2nc(NC(=O)Cc3ccc4c(c3)OCCO4)sc2C1	ERa coact inh 54
CN(C)c1ccc(/C=C/C=C2/SC(=S)N(c3ccccc3)C2=O)cc1	none (no result: ERa coact inh, ERa SRC1 pot, ERb coact inh)
CCOc1cc(-n2cnnn2)c(OCC)cc1NC(=O)c1cc2ccc(N(CC)CC)cc2oc1=O	ERa coact inh 84[fluorescence artefact?], ERb coact inh 53[fluorescence artefact?]
Cc1ccc(-c2nnc3n2N=C(c2ccc(Br)cc2)CS3)cc1	ERa coact inh 66
COc1ccc(S(=O)(=O)NCC(=O)N(CC(=O)NCC2CCCO2)c2cc(C)ccc2C)cc1 (configuration not stated)	none
Cc1cccc2cc(C(c3nnnn3C(C)(C)C)N(Cc3ccco3)CC3CCCO3)c(=O)[nH]c12 (configuration not stated)	ERa coact inh 57, ERb coact inh 66[fluorescence artefact?]

Source: PubChem BioAssay
